This is a sample that favours compounds with a hit; in the whole collection about 6.8% have one here.
Pf Dd2 growth: inhibitors of Plasmodium falciparum Dd2 growth | P. falciparum Dd2 growth, SYBR Green, 72 h; active compounds read low | activity change, % at 10 µM | 94,000 compounds, 2.3% hits; in the data active = activity change below about -80%; inconclusive = no clear call, values can overlap the other calls
T cruzi growth-1: T. cruzi proliferation inhibition | inhibition, % at 8.34 µM | 77,000 compounds, 5.9% hits | T. cruzi beta-gal in NIH3T3, GalScreen luminescence, 90 h | AID 624255;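 active = mean inhibition above about 93%, with at least 55% of replicates each passing it, limit read from the data, passing the limit was not always enough; inconclusive = only one of those two conditions holds; inactive = neither condition holds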
C diff growth: inhibitors of Clostridium difficile growth. growth activity, negative = inhibition, % at 16 µg/mL (by protocol). AID 1259249. 86,000 compounds, 0.25% hits. Clostridium difficile clinical isolate growth, OD600, 24 h; active compounds read low;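 active = mean growth activity at or below -80% and every replicate also at or below -80%; inconclusive = mean at or below -80% but some replicate above -80%; inactive = mean growth activity above -80%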
T cruzi growth-2: inhibitors of T. cruzi proliferation; 5,600 compounds, 72% hits; inhibition, % at 8.35 µM; shares compounds with T cruzi growth-1; T. cruzi beta-gal in NIH3T3, GalScreen luminescence, 90 h; AID 651739;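 active = mean replicate inhibition above about 95% and at least 55% of replicates individually reaching it, limit read from the data; inconclusive = only one of the two criteria is met; inactive = neither criterion is met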
T cruzi growth-3: blocks T. cruzi growth in NIH3T3 host cells; 5,600 compounds, 21% hits; AID 651740; shares compounds with T cruzi growth-1; T. cruzi beta-gal in NIH3T3, GalScreen luminescence, 90 h; inhibition, % at 2.09 µM;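 active = mean inhibition above about 95%, with at least 55% of replicates also reaching it, limit read from the data; inconclusive = meets just one of the two conditions; inactive = meets neither condition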
3T3 cytotox: NIH/3T3 (mouse) viability loss | 5,600 compounds, 14% hits | shares compounds with T cruzi growth-1 | cytotoxicity (signal decrease), % at 8.35 µM | NIH/3T3 viability, CellTiter-Glo ATP luminescence, 90 h;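 active = mean signal decrease across replicates above about 35% based on untreated-well scatter, with enough replicates individually passing, limit read from the data; inconclusive = no rule stated though some were filed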
NIH3T3 tox 2: kills mouse NIH/3T3 fibroblasts; shares compounds with T cruzi growth-1; inhibition, % at 24.9 µM; AID 651744; NIH/3T3 viability, CellTiter-Glo ATP luminescence, 90 h; 5,600 compounds, 56% hits;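 active = mean loss of cell viability signal at or above a set limit, and enough replicates individually reaching it; inconclusive = meets only the mean limit or only the replicate share; inactive = meets neither condition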
Of the large screens only hits and unclear results are named; the others gave an inactive call (follow-up assays come after a bar, where shown).

CNC[C@@H]1OCCCC[C@H](C)Oc2ccc(NS(=O)(=O)c3ccc(C)cc3)cc2C(=O)N([C@H](C)CO)C[C@@H]1C	none
C[C@H]1CN([C@@H](C)CO)S(=O)(=O)c2ccc(/C=C/c3ccccc3)cc2O[C@H]1CN(C)C(=O)Nc1cc(F)ccc1F	none (no result: T cruzi growth-1)
C[C@@H]1CN([C@@H](C)CO)S(=O)(=O)c2ccc(C#Cc3ccccc3F)cc2O[C@H]1CN(C)C(=O)Cc1ccccc1	T cruzi growth-1 120 | T cruzi growth-2 102 | T cruzi growth-3 110 | 3T3 cytotox 56 | NIH3T3 tox 2 92
CCCC(=O)Nc1ccc2c(c1)OC[C@H](C)N(Cc1cccc(F)c1)C[C@H](C)[C@H](OC)CN(C)C2=O	none (no result: C diff growth)
C[C@@H]1CN([C@H](C)CO)S(=O)(=O)c2ccc(C#Cc3ccccc3F)cc2O[C@@H]1CN(C)CC1CC1	none
C[C@@H]1CN([C@H](C)CO)C(=O)c2cc(/C=C/c3ccccc3)cnc2O[C@H]1CN(C)S(=O)(=O)c1ccccc1F	T cruzi growth-1 109 | T cruzi growth-2 113 | T cruzi growth-3 inactive | 3T3 cytotox inactive | NIH3T3 tox 2 24
C[C@H]1CN([C@@H](C)CO)C(=O)c2cc(/C=C/c3ccccc3)cnc2O[C@@H]1CN(C)S(=O)(=O)c1ccccc1	T cruzi growth-1 127 | T cruzi growth-2 106 | T cruzi growth-3 inactive | 3T3 cytotox inactive | NIH3T3 tox 2 inconclusive
C[C@@H]1CN([C@H](C)CO)C(=O)Cc2cc(NC(=O)c3ccncc3)ccc2O[C@@H]1CN(C)Cc1ccccc1	none
C[C@@H]1CCCCO[C@H](CN(C)CC2CC2)[C@H](C)CN([C@@H](C)CO)C(=O)c2cc(NC(=O)Nc3cccc4ccccc34)ccc2O1	none
O=C(Nc1cc(F)ccc1F)N1CC(=O)N2[C@H](CO)[C@@H](c3ccc(-c4cccc(F)c4)cc3)[C@H]2C1	none (no result: T cruzi growth-1)
C[C@H]1CN([C@@H](C)CO)S(=O)(=O)c2ccc(C#Cc3ccccc3F)cc2O[C@H]1CN(C)C(=O)Cc1ccncc1	none (no result: T cruzi growth-1)
O=S(=O)(c1ccc(F)cc1)N1C[C@@H]2[C@H](c3ccccc31)[C@H](CO)N2Cc1ccccc1Cl	none
COc1ccc(CN(C)C[C@H]2OCCCC[C@@H](C)Oc3ccc(NS(=O)(=O)c4ccc(Cl)cc4)cc3C(=O)N([C@@H](C)CO)C[C@@H]2C)cc1	none
Cc1noc(C)c1S(=O)(=O)N(C)C[C@H]1OCCCC[C@@H](C)Oc2ccc(NC(=O)Nc3ccc(C(F)(F)F)cc3)cc2C(=O)N([C@@H](C)CO)C[C@@H]1C	Pf Dd2 growth -94, T cruzi growth-1 99 | T cruzi growth-2 106 | T cruzi growth-3 116 | 3T3 cytotox inactive | NIH3T3 tox 2 35
COc1ccc(C#Cc2ccc3c(c2)O[C@@H](CN(C)C(=O)NC2CCCCC2)[C@H](C)CN([C@@H](C)CO)S3(=O)=O)cc1	T cruzi growth-1 inconclusive | T cruzi growth-2 100 | T cruzi growth-3 99 | 3T3 cytotox inactive | NIH3T3 tox 2 inactive
COc1ccc(NC(=O)Nc2ccc3c(c2)C(=O)N([C@H](C)CO)C[C@H](C)[C@@H](CN(C)C(=O)Nc2ccc(C(F)(F)F)cc2)OCCCC[C@H](C)O3)cc1	Pf Dd2 growth -90, T cruzi growth-1 inconclusive | T cruzi growth-2 112 | T cruzi growth-3 107 | 3T3 cytotox inactive | NIH3T3 tox 2 inactive
C[C@@H]1CN([C@@H](C)CO)C(=O)c2cccc(NS(=O)(=O)c3ccc(F)cc3)c2O[C@H]1CN(C)C(=O)Nc1cccc2ccccc12	none (no result: T cruzi growth-1)
C[C@H](CO)N1C[C@H](C)[C@H](CN(C)C(=O)C2CC2)Oc2cc(-c3ccccc3)ccc2S1(=O)=O	none
O=C([C@@H]1[C@@H](CO)[C@@H]2Cn3c(ccc(-c4ccncc4)c3=O)[C@@H]2N1CCC(F)(F)F)N1CCCCC1	none
COc1ccc2c3c([nH]c2c1)[C@@H](CO)N(C(=O)Nc1c(C)noc1C)CC31CCN(CC2CCCCC2)CC1	none (no result: T cruzi growth-1, C diff growth)
COc1cccc(-c2ccc3c(c2)O[C@H](CN(C)C(=O)C2CCCCC2)[C@H](C)CN([C@@H](C)CO)S3(=O)=O)c1	T cruzi growth-1 117 | T cruzi growth-2 103 | T cruzi growth-3 inactive | 3T3 cytotox inactive | NIH3T3 tox 2 89
COc1ccc(NC(=O)Nc2ccc3c(c2)C(=O)N([C@@H](C)CO)C[C@H](C)[C@H](CN(C)C(=O)c2ccccc2)OCCCC[C@@H](C)O3)cc1	none
COc1ccc2c3c(n(C)c2c1)[C@H](CO)N(C(=O)C1CC1)CC31CCN(C(=O)C2CCOCC2)CC1	none (no result: T cruzi growth-1)
CN1c2ccc(Br)cc2[C@@H]2[C@@H](CCN2S(=O)(=O)c2cccc(F)c2)[C@@H]1CO	T cruzi growth-1 inconclusive | T cruzi growth-2 inactive | T cruzi growth-3 inactive | 3T3 cytotox 48 | NIH3T3 tox 2 41
CO[C@@H]1CN(C)C(=O)c2ccc(NS(=O)(=O)c3ccccc3Cl)cc2OC[C@H](C)NC[C@H]1C	none
Cn1cnc(S(=O)(=O)N2CCCCN3[C@H](C2)[C@@H](c2ccc(C#CC4CCCC4)cc2)[C@@H]3CO)c1	none
O=C(C[C@H]1CC[C@@H]2[C@H](COC[C@@H](O)CN2C(=O)Nc2ccc(F)cc2)O1)NCc1ccncn1	none (no result: C diff growth)
CN(C)C(=O)C[C@H]1C=C[C@@H](NC(=O)NC2CCCC2)[C@@H](CO)O1	none (no result: T cruzi growth-1)
COc1ccccc1S(=O)(=O)N(C)C[C@H]1OCc2cn(nn2)CCCC(=O)N([C@H](C)CO)C[C@H]1C	none (no result: C diff growth)
C[C@@H]1CN([C@@H](C)CO)C(=O)c2cc(/C=C/c3ccccc3)cnc2O[C@H]1CN(C)Cc1ccccc1F	T cruzi growth-1 127 | T cruzi growth-2 inconclusive | T cruzi growth-3 108 | 3T3 cytotox inactive | NIH3T3 tox 2 105
C[C@@H]1CCCCO[C@@H](CN(C)C(=O)Nc2cccc3ccccc23)[C@H](C)CN([C@@H](C)CO)C(=O)c2cc(NS(=O)(=O)c3ccc(F)cc3)ccc2O1	T cruzi growth-1 105 | T cruzi growth-2 101 | T cruzi growth-3 inactive | 3T3 cytotox inactive | NIH3T3 tox 2 inactive
CC(C)C#Cc1ccc2c(c1)O[C@H](CN(C)C(=O)NC(C)C)[C@H](C)CN([C@@H](C)CO)S2(=O)=O	none
Cc1ccc(S(=O)(=O)Nc2ccc3c(c2)CC(=O)N([C@@H](C)CO)C[C@@H](C)[C@H](CN(C)C(=O)NC2CCCCC2)O3)cc1	none
COc1ccc(NC(=O)Nc2cccc3c2O[C@H](CN(C)Cc2ccc(-c4ccccc4)cc2)[C@H](C)CN([C@@H](C)CO)C3=O)cc1	none
CN(C)C(=O)c1ccc(-c2ccc3c(c2)[C@H]2[C@H](CCN2S(=O)(=O)c2ccccc2)[C@H](CO)N3)cc1	none
C[C@@H]1CN([C@H](C)CO)C(=O)Cc2cc(NS(=O)(=O)c3ccc(F)cc3)ccc2O[C@H]1CN(C)Cc1ccc2c(c1)OCO2	none

High-throughput results: PubChem, Broad Institute
